Laboratory results: PubChem BioAssay (EPA / NIEHS)
Records with an inconclusive call do not appear. Calls of active or inactive are those of the source. How the source made its calls: active means hit-call score of the fitted dose curve at least 0.9, where 1 is the maximum; inconclusive means response in the unintended direction; inactive means score below 0.9.

The compounds below were run against human Dopamine Transporter (DAT), SLC6A3 (gene 6531) (UniProt Q01959) (assay: NVS_TR_hDAT: NovaScreen (NVS) Transporter Assay for human Dopamine Transporter (DAT) (AID 2283374);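 further: activity means loss of bound radioligand signal relative to DMSO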).
Chain of human Dopamine Transporter (DAT), SLC6A3 (gene 6531) (Q01959 whole entry, looked up): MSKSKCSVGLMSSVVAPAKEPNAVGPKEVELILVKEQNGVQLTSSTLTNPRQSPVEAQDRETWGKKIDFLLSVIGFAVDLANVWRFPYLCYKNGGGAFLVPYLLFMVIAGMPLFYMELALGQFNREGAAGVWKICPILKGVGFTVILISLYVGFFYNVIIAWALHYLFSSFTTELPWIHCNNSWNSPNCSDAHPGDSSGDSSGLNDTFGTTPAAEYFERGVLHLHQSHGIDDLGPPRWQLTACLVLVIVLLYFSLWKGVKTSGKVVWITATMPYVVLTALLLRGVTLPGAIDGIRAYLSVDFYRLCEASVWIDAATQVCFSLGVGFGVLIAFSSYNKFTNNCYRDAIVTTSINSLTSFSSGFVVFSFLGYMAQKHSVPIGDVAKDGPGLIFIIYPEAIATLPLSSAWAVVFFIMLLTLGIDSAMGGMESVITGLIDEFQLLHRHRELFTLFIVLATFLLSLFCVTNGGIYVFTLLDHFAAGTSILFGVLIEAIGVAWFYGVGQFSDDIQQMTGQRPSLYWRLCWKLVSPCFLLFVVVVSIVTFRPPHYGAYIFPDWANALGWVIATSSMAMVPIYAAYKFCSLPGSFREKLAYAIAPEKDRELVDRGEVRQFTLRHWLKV
How it was run: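 hDAT membranes + tritiated/iodinated radioligand, competitive displacement; 1 h; filter scintillation readout. Single conc 25 uM (duplicate), then conc-response for actives. DMSO = negative control.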

| Structure (SMILES) | AC50 | outcome |
| --- | --- | --- |
| [Cl-].[Cl-].[Hg+2] | 25 µM (active) | – |
| CCC[CH2][Sn]([Cl])([CH2]CCC)[CH2]CCC | 3.59 µM (active) | – |
| Cc1cc(N=Nc2ccccc2C)ccc1N | 17.4 µM (active) | – |
| CCC(C)c1ccc(O)cc1 (centres undefined) | 4.96 µM (active) | – |
| CC(C)(C)C(O)(CCc1ccc(Cl)cc1)Cn1cncn1 (centres undefined) | 4.04 µM (active) | – |
| O=C(Oc1ccc(Br)cc1)N1CCN2CCC1CC2 | 8.54 µM (active) | – |
| Cn1cc(-c2ccccc2)c(=O)c(-c2cccc(C(F)(F)F)c2)c1 | 16.5 µM (active) | – |
| CCCCCCCCn1sccc1=O | – | inactive |
| O=C(N[C@H](c1ccccc1)[C@@H]1CN2CCC1CC2)c1c(Cl)ccc(C(F)(F)F)c1Cl | 23.1 µM (active) | – |
| Nc1ccc(Oc2ccc(N)cc2)cc1 | 3.25 µM (active) | – |
| Nc1ccc(N=Nc2ccccc2)cc1 | 2.24 µM (active) | – |
| Nc1ccc(Cc2ccc(N)cc2)cc1 | 9.3 µM (active) | – |
| CCOC(=O)[C@]1(c2ccccc2)Oc2ccccc2[C@@H]1N | 2.98 µM (active) | – |
| CC(C)N(Cc1ccccc1)C(=O)C(C)(C)C | 6.52 µM (active) | – |
